# Screening results deposited in PubChem BioAssay by National Center for Advancing Translational Sciences (NCATS).
# AmpC detergent = AmpC beta-lactamase inhibition with detergent present; P00811; AmpC hydrolysis of nitrocefin, absorbance 480 nm, 0.01% Triton; Potency, µM (series often up to 114 µM), hits mostly inhibitors; hit rate 0.041% among 370,000; AID 485294; further: nearly all actives have a fitted effect of over 25% in size
# Target sequence (P00811 whole entry, looked up): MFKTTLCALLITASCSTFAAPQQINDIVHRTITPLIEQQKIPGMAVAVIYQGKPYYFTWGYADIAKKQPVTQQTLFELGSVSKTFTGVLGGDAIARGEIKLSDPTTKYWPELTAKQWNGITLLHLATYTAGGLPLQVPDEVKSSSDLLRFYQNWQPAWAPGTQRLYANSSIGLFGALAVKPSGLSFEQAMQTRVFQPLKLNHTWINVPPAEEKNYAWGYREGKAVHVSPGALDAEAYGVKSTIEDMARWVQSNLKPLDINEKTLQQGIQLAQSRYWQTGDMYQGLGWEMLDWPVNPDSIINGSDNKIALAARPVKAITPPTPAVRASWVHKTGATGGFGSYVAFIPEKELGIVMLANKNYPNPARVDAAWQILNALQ
#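 AmpC (5.3 nM in the dispensed reagent) in 20 mM phosphate pH 7.0 with 0.01% (detergent screen) or 0.0001% Triton X-100 was preincubated with compounds for 15 min at room temperature. Nitrocefin was then added from an 800 uM solution, and hydrolysis was followed at 480 nm.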
# Giardia FBPA inh = inhibitors of Giardia lamblia fructose-1,6-bisphosphate aldolase; purified Giardia FBPA; Potency, µM (titrated, usually from 59.6 µM), hits mostly inhibitors; AID 2451; hit rate 0.71% among 290,000; A8B2U2; further: nearly all actives have a fitted effect of over 55% in size
#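 40 nM FBPA preincubated 10 min at RT with compound (up to 57.5 uM final), then substrate plus GAPDH/TPI/NAD/arsenate coupling and diaphorase/resazurin added. Fluorescence read after 20 min at RT, 525/598 nm.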
# Sm TGR block = S. mansoni TGR enzyme inhibition; purified TGR, DTNB reduction, TNB absorbance 405 nm; Potency, µM (highest dose often 114 µM), hits mostly inhibitors; hit rate 3% among 360,000; AID 485364; further: nearly all actives have a fitted effect of over 60% in size
#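 TGR 20 nM + NADPH 100 uM (dispensed conc.), cpd preinc 15 min RT; start with NADPH (500 uM addition) then DTNB (15 mM addition). Kinetic TNB absorbance, 405 nm filter. Four-parameter Hill fit across titration.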
# AmpC inh no detg = blocks E. coli AmpC beta-lactamase in detergent-free assay; P00811; AmpC nitrocefin hydrolysis, absorbance 480 nm, 0.0001% Triton; Potency, µM (doses to about 57.1 µM), actives largely listed as inhibitors; hit rate 0.52% among 330,000; AID 485341; further: nearly all actives have a fitted effect of over 20% in size
#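 AmpC (5.3 nM in the dispensed reagent) in 20 mM phosphate pH 7.0 with 0.01% (detergent screen) or 0.0001% Triton X-100 was preincubated with compounds for 15 min at room temperature. Nitrocefin was then added from an 800 uM solution, and hydrolysis was followed at 480 nm.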
# Hits are given with their value; - = inactive; ? = inconclusive; . = no result shown; [ ] = dose if it differs, or a comment. This is a sample that favours compounds with a hit; in the whole collection about 3.6% have one here. The call rests on the fitted dose curve; in most records, active means well fitted curve in the direction sought with a large enough effect; inconclusive means small, poorly fitted or top-dose-only effect, or another doubt; inactive means no such curve, though single readings can be large; an effect the other way counts as inactive or inconclusive.
SMILES,AmpC detergent,Giardia FBPA inh,Sm TGR block,AmpC inh no detg
CCOc1ccc(NC(=O)C2CC(=O)N(Cc3ccco3)C2)cc1 (stereo not given),-,.,-,-
O=C(Cn1cc(C(=O)C2CCCCC2)c2ccccc21)Nc1ccccc1Cl,-,.,-,.
CCOC(=O)C1CCCN(C(=O)Cn2cnc3c2c(=O)n(C)c(=O)n3C)C1 (stereo not given),-,-,-,-
COc1cc(Nc2ccc(C)cc2)c([N+](=O)[O-])nc1[N+](=O)[O-],-,-,25µM,-
CC1CCN(c2nc(Cl)nc(Nc3ccc([N+](=O)[O-])cc3)n2)CC1,?,-,-,10µM
CC(=O)Nc1cccc(/C(C)=N/NC(=S)NC(C)C)c1,-,-,-,-
CC(C)(C)C(=O)Nc1ccccc1N1CCN(c2ccc(F)cc2)CC1,-,-,-,-
CN(Cc1ccc(Cl)cc1Cl)C(=O)c1cc(=O)c2ccccc2o1,-,-,-,-
O=C(Cc1cccs1)N/N=C/C=C\c1ccco1,-,-,25µM,-
Oc1cc2c(cc1C(c1ccc(Br)cc1)N1CCCC1)OCO2 (stereo not given),-,-,0.71µM,-
CC1CCN(S(=O)(=O)c2ccc(C(=O)Nc3nnc(-c4ccco4)o3)cc2)CC1,-,-,-,-
O=C(CS(=O)c1ccc(C(F)(F)F)cc1[N+](=O)[O-])Oc1ccccc1 (stereo not given),-,?,35µM,-
COc1ccc(C2C(=O)N(C3CCCCC3)CC(=O)N2CCC2=CCCCC2)cc1 (stereo not given),-,.,-,.
CSc1ccccc1C(=O)C1CCCN(C(=O)c2csnn2)C1 (stereo not given),-,-,-,-
CCC(=O)Nc1ccccc1-c1nc2ccccc2n(C(C)C(=O)Nc2cccc(Cl)c2C)c1=O (stereo not given),-,.,-,.
Cn1c(=O)c(=O)n(C)c2cc(N3CCCC3)c(NS(=O)(=O)c3ccc(Cl)cc3)cc21,-,?,50.1µM,-
CC(=O)Nc1ccc2c(c1)CC1(C(=O)N(C)C(=O)N(C)C1=O)C1CCCN21 (stereo not given),-,?,45µM,-
O=C(O)CCc1ccc(-c2ccc(Br)cc2)n1-c1ccccc1O,-,.,-,.
CNc1ccc(C(=O)OCC(=O)NC(=O)NC2CCCC2)cc1[N+](=O)[O-],.,.,.,-
CCOc1ccc(N2C(=O)CC(N(Cc3ccco3)C(C)=O)C2=O)cc1 (stereo not given),-,-,50.1µM,-
CC(C)c1ccc(CN(C(=O)/C=C/c2ccco2)C2CCS(=O)(=O)C2)cc1 (stereo not given),-,-,3.55µM,-
CC(NC(=O)CCl)c1ccccc1Br (stereo not given),-,-,15.8µM,-
O=C(CCNS(=O)(=O)c1cccs1)NCc1ccco1,?,-,79µM,-
CC(C)c1ccc(C2NC(=O)NC3=C2CCc2ccccc23)cc1 (stereo not given),-,?,?,-
CCOc1ccc2[nH]c(=O)c(C(c3nnnn3Cc3ccco3)N3CCCC(C)C3)cc2c1 (stereo not given),?,?,11µM,-
SMILES,AmpC detergent,Giardia FBPA inh,Sm TGR block,AmpC inh no detg
COc1cccc(N=Cc2c(O)n(Cc3ccco3)c(=O)[nH]c2=O)c1,-,-,25µM,-
CCOc1ccccc1NC(=O)CSC1=C(C#N)C(c2ccco2)C(C(=O)Nc2nc3ccccc3s2)=C(C)N1 (stereo not given),-,-,-,5.01µM
CC1Oc2ccccc2N(CC(=O)NCCc2ccccc2)C1=O (stereo not given),40µM,-,-,-
COCCn1c(=NC(=O)CSC(C)=O)sc2cc(F)ccc21,-,-,-,-
Cc1c(C(=O)NCCN(C)C)sc2nc3n(c(=O)c12)CCC3,-,.,-,.
CCCCn1c(N)c(N(CCOC)C(=O)CN2C(=O)C3CCCCC3C2=O)c(=O)[nH]c1=O (stereo not given),-,.,-,-
CCOC(=O)c1[nH]c(C)c(CCC(=O)Nc2ccc(C(C)=O)cc2)c1C,-,.,-,.
Cc1ccccc1NC(=O)C1c2cccc[n+]2CC(=O)N1c1c(C)cccc1C (stereo not given),?,-,45µM,-
Cc1ccc(S(=O)(=O)N2CCCCC2)c(C)c1NS(C)(=O)=O,-,-,-,-[2.29 µM]
COc1cc(CN(C)CC(=O)c2[nH]c(C)c(C(C)=O)c2C)ccc1OC(F)F,-,-,22µM,-
N#Cc1c(-c2cccc(Br)c2)cc(-c2ccco2)[nH]c1=O,-,-,10µM,-
Cc1cc(NC(=O)c2coc(=O)c(Br)c2)ccc1C(C)C,-,-,-,16µM
O=C(O)c1cccc(NC(=O)c2cn(-c3ccccc3)nc2-c2ccc([N+](=O)[O-])cc2)c1,-,-,-,-
CC1(C)CC(=O)C(C=Nc2cccnc2)=C(O)C1,-,-,-,-
COc1ccccc1CN1CCNC(=O)C1CC(=O)NC1Cc2ccccc2C1 (stereo not given),-,-,-,-
O=C(CN1CCN(S(=O)(=O)c2ccc(Br)cc2)CC1)c1ccc(O)c(O)c1,-,.,14µM,-
Cc1ccc(Nc2nc(-c3ccccc3)c(CC(=O)O)s2)cc1,?,-,-,?
O=C(NCCc1ccccc1)C1CCC(=O)N(Cc2cccc(C(F)(F)F)c2)C1 (stereo not given),-,.,89µM,-
CCCN(C(=O)/C=C/c1ccco1)c1c(N)n(Cc2ccccc2)c(=O)[nH]c1=O,-,-,45µM,-
CS(=O)(=O)c1ccc2nc(NC(=O)CCS(=O)(=O)c3ccccc3)sc2c1,?,-,?,-
CS(=O)(=O)c1ccc2c(c1)sc1nc(=O)c(/C=C3/C=CC(=O)C(O)=C3)c(N)n12,-,?,45µM,-
Cc1ccc(CN2CCNC(=O)C2CC(=O)N(C)C(C2CC2)C2CC2)o1 (stereo not given),-,-,25.1µM,-
Cc1ccc(S(=O)(=O)N2CCC(C(=O)C3C(=O)CC(C)(C)CC3=O)CC2)cc1,-,-,-,-
Cc1cc(C)c(C(=O)COC(=O)c2ccc([N+](=O)[O-])o2)cc1C,-,?,?,-
CN(C)CC/C=C1/c2ccccc2Sc2c(O)cc(Cl)cc21,-,?,-,-
SMILES,AmpC detergent,Giardia FBPA inh,Sm TGR block,AmpC inh no detg
Cc1ccc2[nH]c(=O)c(C3C(C#N)=C(N)Oc4c3ccc3cccnc43)cc2c1 (stereo not given),-,-,15.8µM,-
Cc1ccc(-n2c(Cc3cccn3C)nnc2SCC(=O)N2CCN(c3ccccc3)CC2)cc1,?,-,40µM,-
COC(=O)c1c(N2C(=O)CC(Sc3ccccc3C(=O)O)C2=O)sc2c1CCCC2 (stereo not given),-,-,2.5µM,-
Cc1ccccc1NS(=O)(=O)c1cc(C(=O)NCCC2=CCCCC2)ccc1C,?,-,-,10µM
Cc1ccc(C(=O)NCC(c2ccco2)S(=O)(=O)c2ccccc2)cc1C (stereo not given),-,.,-,.
Cc1ccc(C(=O)NCC(c2ccco2)S(=O)(=O)c2ccc(Cl)cc2)cc1C (stereo not given),-,.,11.2µM,.
COc1ccc(NC(=O)N(C)C[C@@H]2Oc3ccc(NC(=O)NC(C)C)cc3CC(=O)N([C@H](C)CO)C[C@@H]2C)cc1,.,.,.,-
COc1ccc(N2C(=O)/C(=C/C=C/c3ccccc3[N+](=O)[O-])C(=O)NC2=S)cc1,-,?,45µM,-
